Hits are enriched below; roughly 2.8% of the tested compounds scored in any of these assays.
proKLK7 act = proKLK7 zymogen activators, primary screen, biochemical, fluorescence intensity; purified proKLK7, EDANS-DABCYL substrate fluorescence; 100% is mature enzyme control, 0% vehicle; Kallikrein-7 (Homo sapiens), P49862; activation, % at 7 µM; 370,000 compounds, 0.9% hits;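 active means activation above the mean of all tested compounds plus 3 SD, computed per campaign excluding outliers beyond control limits, cut at about 13% in these data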
Target sequence (P49862 whole entry, looked up): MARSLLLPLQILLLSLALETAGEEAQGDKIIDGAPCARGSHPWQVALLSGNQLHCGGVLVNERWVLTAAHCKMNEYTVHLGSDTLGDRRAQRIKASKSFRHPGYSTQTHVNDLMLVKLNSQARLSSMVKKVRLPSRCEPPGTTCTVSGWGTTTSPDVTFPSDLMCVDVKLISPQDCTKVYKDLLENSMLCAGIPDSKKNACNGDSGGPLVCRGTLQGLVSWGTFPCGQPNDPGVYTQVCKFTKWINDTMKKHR
PP5 primary = PP5 phosphatase inhibitors, primary screen, biochemical, fluorescence. 320,000 compounds, 0.18% hits. Serine/threonine-protein phosphatase 5 (Homo sapiens), P53041. inhibition, % at 6.7 µM. purified PP5c, OMFP substrate fluorescence;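 active means inhibition above the campaign's mean inhibition across all tested compounds plus 3 SD, cut at about 9.5% in these data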;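 further: 0% = DMSO only and 100% = 100 µM cantharidin control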
PP1 inh = PP1-alpha phosphatase inhibitors, primary screen, counter-screen for PP5 inhibitor project, biochemical, fluorescence, OMFP substrate, single point; Serine/threonine-protein phosphatase PP1-alpha catalytic subunit (Homo sapiens), P62136; purified PP1alpha; inhibition, % at 6.7 µM; 320,000 compounds, 0.9% hits; AID 2235, 2010;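 active means inhibition above the mean inhibition of all tested compounds plus 3 SD, computed separately for each screening campaign, cut at about 15% in these data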
Target sequence (P62136 whole entry, looked up): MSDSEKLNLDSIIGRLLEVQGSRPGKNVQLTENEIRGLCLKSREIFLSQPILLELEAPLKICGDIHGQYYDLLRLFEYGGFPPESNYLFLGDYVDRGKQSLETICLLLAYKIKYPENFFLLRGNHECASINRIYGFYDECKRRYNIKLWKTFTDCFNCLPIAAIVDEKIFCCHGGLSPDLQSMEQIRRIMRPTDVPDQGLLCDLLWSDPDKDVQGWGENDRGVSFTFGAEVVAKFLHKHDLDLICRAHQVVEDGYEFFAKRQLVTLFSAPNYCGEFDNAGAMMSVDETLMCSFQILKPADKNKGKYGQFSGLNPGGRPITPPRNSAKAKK
GASC-1 inh = inhibitors of GASC-1 histone demethylase, primary screen, biochemical, fluorescence, DELFIA europium | GST-JMJD2C(1-420) H3K9me3 demethylation | 330,000 compounds, 0.069% hits | Lysine-specific demethylase 4C (Homo sapiens), Q9H3R0 | inhibition, % at 2.35 µM;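 active means more than half of a compound's replicate wells show inhibition beyond 50%, single wells judged on their own value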;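 further: signal counts dimethyl H3K9 product captured on neutravidin plate; 0% = median of DMSO wells and 100% = 0.3 times that DMSO median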
PG9 Ab binder = binders of HIV-1 gp120 antibody PG9, primary screen, biochemical, TR-FRET | TR-FRET gp120-PG9 antibody binding | inhibition, % at 6.7 µM | 360,000 compounds, 0.43% hits | AID 624416, 2012; in the data active means inhibition above about 8.5%
Rev-erbA mod = modulators of Rev-erb alpha DNA binding, primary screen, biochemical, FITC-DNA, fluorescence polarization, uHTS. Nuclear receptor subfamily 1 group D member 1 (Homo sapiens), P20393. Rev-erbα–FITC-DNA binding, 90 min. activity, % at 10 µM. 370,000 compounds, 0.79% hits. AID 1259318, 2017;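 active means activity above about 14%, limit read from the data; passing the limit was not always enough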;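 further: 0% = DMSO wells with 35 nM protein and 100% = DMSO wells with 750 nM protein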
KLK7 act conf = proKLK7 zymogen activators, confirmation, biochemical, fluorescence intensity, triplicate; shares compounds with proKLK7 act; purified proKLK7, EDANS-DABCYL substrate fluorescence; scaled: vehicle 0, mature enzyme 100; activation, % at 7 µM; 3,200 compounds, 68% hits;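 active means activation, as change over the incubation, above the mean of all tested compounds plus 3 SD, cut at about 13% in these data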
EDANS interfere = EDANS-DABCYL substrate optical interference, artefact control for kallikrein-7 zymogen activator project, biochemical, fluorescence intensity, high throughput; shares compounds with proKLK7 act; no enzyme, 4 h; solvent 0%, active enzyme control 100%; activation, % at 7 µM; 3,200 compounds, 80% hits; AID 686952, 2013;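 active means activation above the all-compound mean plus 3 SD, ignoring values outside control-based bounds, cut at about 4.8% in these data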;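 further: value is the 4 h activation minus the activation read at time zero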
K7 EDANS ctr = counter-screen for kallikrein-7 activators: EDANS-DABCYL interference, dose response; shares compounds with proKLK7 act; 250 compounds, 20% hits; EDANS-DABCYL peptide fluorescence interference, no enzyme; AID 720493; EC50, µM;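 active means compounds that raise the fluorescence signal in this interference counterscreen, with EC50 at or below 10 µM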;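 further: intact quenched peptide substrate alone read at 355 nm excitation and 520 nm emission; signal is fluorescence gain from T0 to T4 after four hours at room temperature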
Active calls of the source: *; ? = inconclusive; nt = not tested or not shown.

SMILES	proKLK7 act	PP5 primary	PP1 inh	GASC-1 inh	PG9 Ab binder	Rev-erbA mod	KLK7 act conf	EDANS interfere	others
Cc1ccc2nc3c(c(N)c2c1)CCN3c1ccccc1	105.7*	1.9	-1.8	14.3	2.0	0.6	-188.0	-83.7
COc1ccc2[nH]c3c(c2c1)CCN[C@]31C(=O)N(Cc2cn(Cc3ccccc3)nn2)c2ccccc21	-1.1	nt	nt	nt	nt	-14.3	nt	nt
CCOC(=O)c1cnn2c(C(F)(F)F)cc(-c3cn(C)nc3C)nc12	19.7*	3.1	-1.3	5.9	-1.7	-1.3	40.6*	24.6*	K7 EDANS ctr=>69.5
CCNc1nc(C)c(CN(C(C)=O)c2ccccc2)nc1C#N	32.6*	4.7	-1.1	2.4	1.6	-0.4	28.4*	23.8*	K7 EDANS ctr=>69.5
CCN(CC)c1ccc2c(C)c(CO)c(=O)oc2c1	50.3*	-0.6	-4.0	-2.8	-1.1	-2.6	50.6*	36.0*	K7 EDANS ctr=>69.5
CCN(CC)CCNC(=O)c1ccc(NC(=O)c2cc(-c3ccco3)nc3ccccc23)cc1	31.0*	3.8	-5.2	0.4	3.6	-12.0	-34.1	-21.2
Cc1ccccc1N1C(=O)CC(N(O)c2ccccc2)C1=O (centres undefined)	362.9*	-0.3	-0.8	-5.4	-2.6	1.2	316.9*	330.3*
COc1cc2c(cc1OC)CN(Cc1nc3ccsc3c(=O)[nH]1)CC2	30.8*	2.7	3.5	6.2	0.5	-3.5	8.5	12.8*
O=c1[nH]c(N2CCOCC2)cc2ccccc12	34.1*	-3.0	-1.1	-4.3	-0.6	-7.0	19.6*	-7.4	K7 EDANS ctr=>69.6
COC(=O)[C@]12C[C@H](CC(=O)NCC34CC5CC(CC(C5)C3)C4)C(=O)N(Cc3ccc4c(c3)OCO4)C1=C[C@H](C(C)(C)C)O[C@@H]2C	1.3	nt	nt	nt	-0.8	8.6	nt	nt
N#Cc1c(-c2ccccc2)nc(SCC(=O)Nc2ccccc2)[nH]c1=O	0.1	-2.5	3.3	2.6	4.2	-1.7	nt	nt
Cc1cc(NS(=O)(=O)c2ccc(NC(=O)CSc3nnc(-c4ccncc4)n3-c3ccccc3)cc2)nc(C)n1	0.1	nt	nt	nt	nt	-4.9	nt	nt
CCCC(c1nnnn1C(C)(C)CC)N(Cc1ccco1)Cc1cc2ccc(OC)cc2[nH]c1=O (centres undefined)	19.4*	nt	nt	3.0	1.4	0.1	-2.0	-1.0
Nc1nc2nccc(-c3ccco3)n2n1	17.4*	-0.9	-3.6	1.9	0.2	0.8	15.2*	26.7*
Cc1ccc(SCc2cc(=O)[nH]c(/N=C(\N)Nc3ccccc3Sc3ccccc3)n2)cc1	-0.1	1.1	3.0	-5.3	-0.3	2.7	nt	nt
Cc1ccc(O)c(C(=O)C=Cc2ccccc2)c1	13.3*	nt	nt	nt	-1.5	-4.7	34.1*	34.4*
CCc1c(C)c2ccc(OCC(=O)OC)cc2oc1=O	20.5*	3.8	-0.4	1.8	-1.5	-3.3	21.6*	21.4*
CCC(=O)NC(c1cccs1)c1cc([N+](=O)[O-])c2cccnc2c1OC (centres undefined)	0.2	nt	nt	nt	1.2	-7.1	nt	nt
O=C(COC(=O)c1cc2ccccc2cc1O)Nc1ccccc1F	14.2*	nt	nt	14.2	-0.1	-3.4	14.9*	12.9*
CNc1cnc(-c2cccc(C(=O)N3CCOCC3)c2)cn1	14.2*	nt	nt	nt	-0.6	-5.0	14.9*	20.1*
O=C(Cc1ccccc1)N/N=C/c1cc(Br)cc(Br)c1O	-2.2	1.3	-2.2	-2.3	-0.9	7.2	nt	nt
N=c1oc2ccc3ccccc3c2cc1-c1nnc2n1CCCCC2	62.7*	2.2	0.7	-1.3	2.0	5.8	71.6*	71.7*
CN(Cc1ccco1)C(=O)c1cccc2c1C(=O)N(Cc1cccnc1)C2	-0.1	nt	nt	nt	nt	2.9	nt	nt
COC(=O)C1=CN(CC2CCCO2)C=C(C(=O)OC)C1c1ccsc1 (centres undefined)	27.4*	-1.7	-2.7	13.5	-1.0	2.4	33.7*	18.3*	K7 EDANS ctr=>69.5
CC1(c2nnnn2Cc2ccccc2)CSCC(=O)N1Cc1cccs1 (centres undefined)	0.3	nt	nt	nt	nt	-4.8	nt	nt
SMILES	proKLK7 act	PP5 primary	PP1 inh	GASC-1 inh	PG9 Ab binder	Rev-erbA mod	KLK7 act conf	EDANS interfere	others
COc1ccc([C@@]23CCN=C2c2[nH]c4ccccc4c2CCN3)c(N)c1	nt	nt	nt	nt	nt	-5.2	nt	nt
O=S1(=O)CC2c3ccccc3CCN2CN1Cc1ccc(F)cc1 (centres undefined)	0.1	nt	nt	nt	nt	-3.8	nt	nt
CCC[C@H]1[C@@H](OC(=O)NCc2ccco2)CC[C@@]23CCCN2C(=O)CCC[C@@H]13	nt	nt	nt	nt	nt	3.4	nt	nt
CCN1CCN(c2cc(C)c3cc(NC(=S)N4CCN(c5ccccc5)CC4)ccc3n2)CC1	10.1	4.0	-2.2	-8.4	-0.7	-1.6	nt	nt
COC[C@@H](O)[C@H]1OCc2cc(OC)ccc2[C@@H]1/C=C/c1ccccc1	0.4	nt	nt	nt	0.3	-4.1	nt	nt
CCOC(=O)c1cnn2c(C(F)(F)F)cc(-c3ccccc3)nc12	18.6*	1.1	-5.3	?	0.3	3.6	-68.8	-73.3
Cc1c(CC(=O)N2CCN(C(=O)C3COc4ccccc4O3)CC2)c(=O)oc2cc(O)c(Cl)cc12 (centres undefined)	89.0*	1.4	2.9	-14.7	0.2	-3.9	64.0*	63.9*
Cc1ccc(NC(=O)Cn2nc(-c3ccccc3)nc2-c2ccccc2)c(C)c1	-0.5	-0.3	-3.3	3.4	0.5	-5.0	nt	nt
COc1cc(Cn2c3ccc(NC(=O)CCc4ccc(O)cc4)cc3c(=O)n2C)ccc1F	13.0*	nt	nt	nt	-0.6	-9.4	5.0	10.4*
O=c1cc(CN2CCOCC2)c2ccc(O)c(O)c2o1	1.6	0.5	-3.4	-19.8	-2.8	5.0	nt	nt
O=c1c(-c2ccc(Br)cc2)coc2c(CN3CCCCC3)c(O)ccc12	9.5	nt	nt	-0.1	-1.6	-0.4	nt	nt

Screening data: PubChem, several laboratories
